Reference: PubChem BioAssay (NCATS)
Records with an inconclusive call do not appear. The source made the active and inactive calls. Calls come from the whole dose curve; as a rule, active = well fitted curve in the direction sought with a large enough effect; inconclusive = small, poorly fitted or top-dose-only effect, or another doubt; inactive = no such curve, though single readings can be large; an effect the other way counts as inactive or inconclusive.

Legend:
[1] = molecular target: Calcium and integrin-binding protein 1 (Homo sapiens) (UniProt Q99828); assay: Primary qHTS for Identification of Calcium Integrin Binding Protein 1 (CIB1) Competitor (AID 1508620);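 note: GST tagged CIB1 binding a fluorescein labelled alphaIIb integrin peptide tracer; top concentration of the series differs between compounds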
Chain of Calcium and integrin-binding protein 1 (Homo sapiens) (Q99828 whole entry, looked up): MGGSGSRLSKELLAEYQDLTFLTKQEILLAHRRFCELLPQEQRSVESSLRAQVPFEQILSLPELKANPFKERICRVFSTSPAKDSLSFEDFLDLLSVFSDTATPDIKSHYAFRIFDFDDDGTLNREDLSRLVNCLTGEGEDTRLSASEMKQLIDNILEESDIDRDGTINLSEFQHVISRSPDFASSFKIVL
How it was run: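 Fluorescence polarization competition: CIB1-GST (1 uM final) preincubated with compound 15 min at room temperature, then FITC-labeled alphaIIb peptide (100 nM final) added for another 15 min. Polarization read at Ex 480/Em 540.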

[2] = Primary qHTS for inhibitors of nuclear receptor binding SET domain protein 2 (NSD2) in an isogenic RCH-ACV NSD2 p.E1099K mutant (9B) (AID 1645876); note: nearly all actives have a fitted effect of over 70% in size
[3] = Primary qHTS for inhibitors of nuclear receptor binding SET domain protein 2 (NSD2) in an RCH-ACV wild type WT cells (2C) (AID 1645877); note: nearly all actives have a fitted effect of over 70% in size

Measured: Potency

CC(C)/C=C1/NC(=O)C(C(C)C)n2c1nc1c(O)cccc1c2=O (configuration not stated)
inactive: all assays above

CCC12CCCN3CCc4c(n(c5ccccc45)C(O)C1)C32 (configuration not stated)
inactive: all assays above

COc1cc(O)c2c(c1)C1(OC2=O)C(C)=CC(=O)C1O (configuration not stated)
inactive: all assays above

CC(=O)c1ccc(O[C@@H]2OC[C@@H](O)[C@H](O)[C@H]2O[C@]2(CO)O[C@H](CO)[C@@H](O)[C@@H]2O)c(O)c1
inactive: all assays above

COc1cc(/C=C/C(=O)O[C@H]2[C@H](O)[C@@H](CO)O[C@@]2(CO)O[C@H]2O[C@H](CO)[C@@H](O)[C@H](O)[C@H]2O)cc(OC)c1O
inactive: all assays above

COC(=O)C1=CO[C@@H](O[C@@H]2O[C@H](CO)[C@@H](O)[C@H](O)[C@H]2O)[C@H]2[C@@H]1C=C[C@]21C=C([C@H](C)OC(=O)/C=C/c2ccc(O[C@@H]3O[C@H](CO)[C@@H](O)[C@H](O)[C@H]3O)cc2)C(=O)O1
inactive: all assays above

C=C1C[C@H](O)[C@@H](O)[C@@]2(C)C1[C@@H](O)[C@H]1OC(=O)C3[C@@H](C)[C@@H](O)[C@H](O)C2[C@]31C (some centres not stated)
inactive: all assays above

CC(=O)[C@@H]1C[C@H](C(C)(C)O[C@@H]2O[C@H](CO)[C@@H](O)[C@H](O)[C@H]2O)CC[C@@]2(CO)OC(=O)C[C@@H]12
inactive: all assays above

CC1=CC[C@@]2(C)CC[C@@](O)(C(C)C)[C@@H]2[C@@H](O)C1
inactive: all assays above
